The source of these data is PubChem BioAssay (Tox21).

Structures are written as SMILES. Activity calls are given as the source filed them. Calls come from the whole dose curve; as a rule, active = well fitted curve in the direction sought with a large enough effect in the repeat runs; inconclusive = weak or mixed curves; inactive = flat fitted curve, though single readings scatter.

This experiment can be described thus: qHTS assay to test for compound auto fluorescence at 535 nm (green) in HepG2 cells (AID 720675). The note with it: green autofluorescence 485/535 nm, 1 h; series mostly up to 91.3 µM. The text has this:
National Center for Advancing Translational Sciences [NCATS]
NIH Chemical Genomics Center [NCGC]
U.S. Environmental Protection Agency [EPA]
National Institutes of Environmental Health Sciences [NIEHS]
National Toxicology Program [NTP]
U.S. Food and Drug Administration [FDA]
Compound auto fluorescence often interferes with screening of the compound library against various biological targets and signaling pathways. Some of these compounds may have fluorophoric properties. Such properties may interfere with the assay outputs resulting in false positives and/or negatives. To decrease such complications and ensure the compound activities are relevant in terms of biological response, the Tox21 10K compound library was screened for auto fluorescence.
From the fluorophores used as reporter signals in our screening assays, the auto fluorescence equivalencies of compounds against three fluorophores have been evaluated: Triamterene, Fluorescein and Rose Bengal sodium for blue, green and red fluorescence, respectively. The fluorescence intensities were measured using Excitation/Emission wavelengths at 405/460nm, 485/535nm and 540/590nm for blue, green and red labels, respectively. This assay includes the green fluorescence data.
Tox21 Assay Protocol Summary:
2,000 HepG2 cells in 5 uL of culture medium (MEM containing 10% FBS) per well were dispensed into black wall/clear bottom 1536-well plates using a Multidrop Combi Dispenser (ThermoFisher Scientific, Waltham, MA). The assay plates were incubated overnight at 37 C to allow cell attachment to the well bottom, followed by the transfer of 23 nL compound or DMSO vehicle by a pintool work station (Kalypsys , San Diego, CA). After the assay plates were incubated for 1 hr at 37 C and 5% CO2, fluorescence intensities in the assay plates were measured by an Envision (PerkinElmer, Shelton, CT) plate reader using three labels for measuring blue, green and red fluorescence at […] 460, 535 and 590 nm respectively.
For orientation: Quantitative high-throughput screening tests each substance at several concentrations.
Regarding `ClC1C(Cl)C(Cl)C(Cl)C(Cl)C1Cl` (stereo not given), the result was inactive.

With `CCC(C)c1cc([N+](=O)[O-])cc([N+](=O)[O-])c1O` (stereo not given), the call was inactive.

As to `Oc1cc(Cl)c(Cl)cc1Cl`, the outcome was inactive.

Regarding `c1ccc(NNc2ccccc2)cc1`, the result was inactive.

As to `CC(C)c1ccc(CO)cc1`, the call was inactive.

For the molecule `CC(C)=CC1C(C(=O)OCc2coc(Cc3ccccc3)c2)C1(C)C` (stereo not given), the molecule was called inactive.

With `O=[N+]([O-])c1c(Cl)c(Cl)c(Cl)c(Cl)c1Cl`, the outcome was inactive.

`S=C1NCCN1`: the outcome was inactive.

As to `CCCCC(CC)COC(=O)c1ccc(C(=O)OCC(CC)CCCC)c(C(=O)OCC(CC)CCCC)c1` (stereo not given), the outcome was inactive.

Consider `COP(=S)(OC)Oc1ccc([N+](=O)[O-])cc1`, for which the molecule was called inactive.

On to `CCCCNC(=O)n1c(NC(=O)OC)nc2ccccc21`, for which the call was inactive.

Consider `O=C(CCl)c1ccccc1`, for which the molecule was classed as inactive.

Take `O=S(=O)(Oc1ccc(Cl)cc1)c1ccc(Cl)cc1`: the result was inactive.

In the case of `O=c1oc2ccccc2c(O)c1C(CC(O)c1ccc(-c2ccc(Br)cc2)cc1)c1ccccc1` (stereo not given), the result was inactive.

Consider `O=C(O)C(F)(F)C(F)(F)C(F)(F)C(F)(F)C(F)(F)C(F)(F)C(F)(F)F`, for which the molecule was classed as inactive.

On to `O=Cc1ccco1`, for which the molecule was classed as inactive.

Take `O=P(O)(O)CCCl`: the molecule was called inactive.

For the molecule `CCC(=O)O[C@H]1CC[C@H]2[C@@H]3CCC4=CC(=O)CC[C@]4(C)[C@H]3CC[C@]12C`, the result was inactive.

As to `C#C[C@]1(O)CC[C@H]2[C@@H]3CCC4=CC(=O)CC[C@]4(C)[C@H]3CC[C@@]21C`, the call was inactive.

Turning to `Nc1c(Cl)cc([N+](=O)[O-])cc1Cl`, the outcome was inactive.

In the case of `CCOP(=S)(OCC)O/N=C(\C#N)c1ccccc1`, the outcome was inactive.

Take `c1ccc(-c2cccc(-c3ccccc3)c2)cc1`: the result was inactive.

Turning to `COc1ccc(C(CN(C)C)C2(O)CCCCC2)cc1` (stereo not given), the outcome was inactive.

For the molecule `C=C(C)[C@H]1Cc2c(ccc3c2O[C@@H]2COc4cc(OC)c(OC)cc4[C@@H]2C3=O)O1`, the call was inactive.

`c1ccc(N=Nc2ccccc2)cc1`: the result was inactive.

Consider `COP(=O)(OC)OC`, for which the outcome was inactive.

`Cc1c(COC(=O)[C@@H]2[C@H](/C=C(\Cl)C(F)(F)F)C2(C)C)cccc1-c1ccccc1`: the molecule was classed as inactive.

As to `O=[N+]([O-])c1cccc2ccccc12`, the result was inactive.

Turning to `O=C1C=CC(=O)C=C1`, the call was inactive.

Take `c1nc[nH]n1`: the molecule was classed as inactive.

For `Nc1cccnc1`, the molecule was classed as inactive.

For the molecule `CN(C)c1ccc(C(=O)c2ccc(N(C)C)cc2)cc1`, the outcome was inactive.

For the molecule `O=[N+]([O-])c1ccc(O)c([N+](=O)[O-])c1`, the call was inactive.

In the case of `CCCCCCOC(=O)c1ccccc1C(=O)OCCCCCC`, the molecule was called inactive.

`CC(C)(c1cc(Cl)c(O)c(Cl)c1)c1cc(Cl)c(O)c(Cl)c1`: the molecule was classed as inactive.

In the case of `Cc1ccc(OP(=O)(Oc2ccc(C)cc2)Oc2ccc(C)cc2)cc1`, the molecule was called inactive.

Regarding `CN(C)C(=O)Nc1ccc(Cl)cc1`, the result was inactive.

As to `NNC(N)=S`, the outcome was inactive.

With `CCC(CC)Nc1c([N+](=O)[O-])cc(C)c(C)c1[N+](=O)[O-]`, the outcome was inactive.

As for `CC(C)NC(C)C`, the call was inactive.
